Source: PubChem (National Center for Advancing Translational Sciences (NCATS))
HT1080NT lethal: kills 2HG-producing HT-1080-NT fibrosarcoma cells | HT-1080-NT fibrosarcoma viability, CellTiter-Glo ATP luminescence, 48 h | Potency, µM (highest dose often 46.1 µM), for inactives: at the top dose activity, negative = less viability, actives largely listed as cytotoxic | 360,000 tested, 1.6% active | AID 686970;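 note: NT is the 2HG producing partner of a matched IDH1 knockdown line; 0% = DMSO-treated cells and -100% = media-only wells without cells; nearly all actives have a fitted effect of over 55% in size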
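Viability by CellTiter-Glo luminescence after 48 h compound exposure at 37C of HT-1080-NT cells (750/well, RPMI, 5% FBS). % activity scaled between DMSO wells and medium-only wells, then curve-fitted and categorized by curve class.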
ATXN2 expr inh: ATXN2 expression inhibition | HEK-293 ATXN2-luciferase reporter, luminescence, 24 h | Potency, µM (highest dose often 57 µM), inactives show top-dose activity change, negative = inhibition, usual class: inhibitors | 360,000 tested, 0.72% active; note: % is set by controls: 0 for no effect and ±100 for the full control effect; nearly all actives have a fitted effect of over 55% in size
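ATXN2-luciferase reporter cells (luciferase flanked by upstream and downstream ATXN2 gene portions) were treated 24 h at 37 °C with compounds at up to 57 uM. SteadyGlo luminescence gave expression; GF-AFC fluorescence gave viability.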
KB-3-1 cytotox: KB-3-1 parental cell cytotoxicity; 400,000 tested, 1.4% active; KB-3-1 viability, CellTiter-Glo ATP luminescence, 72 h; AID 1347075; Potency, µM (titrated, usually from 46.1 µM), usual class: cytotoxic; note: % is set by controls: 0 for no effect and ±100 for the full control effect; nearly all actives have a fitted effect of over 60% in size
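Here the drug-naive KB-3-1 line serves as comparator for MDR sub-line selectivity; cells received compound titrations, 72 h at 37 °C, then CellTiter-Glo readout.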
KB-V1 cytotox: KB-V1 MDR subline cytotoxicity; KB-V1 MDR cells viability, CellTiter-Glo, 72 h; Potency, µM (titrated, usually from 46.1 µM), most hits filed as cytotoxic; 400,000 tested, 3.4% active; note: % is set by controls: 0 for no effect and ±100 for the full control effect; nearly all actives have a fitted effect of over 60% in size
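Potencies derive from concentration-effect curves fitted to normalized luminescence (CellTiter-Glo) of KB-V1 cells treated for 72 h at 37 degrees C in phenol-red-free DMEM containing 10% FBS.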
ATXN viability: reduces viability in counter-screen for ATXN expression inhibitors; S2 cells (HEK-293 line with an ATXN2-luciferase reporter) viability, CellTiter-Fluor protease fluorescence, 24 h; 400,000 tested, 0.49% active; Potency, µM (top dose mostly 56.7 µM), hits mostly cytotoxic; AID 651635; note: nearly all actives have a fitted effect of over 40% in size
HT1080 IDH1KD tx: HT-1080 IDH1 knockdown cell toxicity (counter line). HT-1080 IDH1 knockdown viability, ATP luminescence, 48 h. Potency, µM (highest dose often 46.1 µM), for inactives: at the top dose activity, negative = toxicity, hits mostly cytotoxic. 360,000 tested, 2% active. AID 686971;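 note: 0% = DMSO wells and -100% = cell-free medium wells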
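Viability of IDH1-knockdown HT-1080 fibrosarcoma cells was assessed by CellTiter-Glo after 48 h at 37 °C with titrated compound; concentration-effect curves were classified by fit quality and response size.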
* = called active by the depositor; i = inactive; ? = inconclusive; / = no result shown; ! = a repeat was not active; [ ] = dose if it differs, or a comment. This is a sample that favours compounds with a hit; in the whole collection about 6.2% have one here. Calls come from the whole dose curve; as a rule, active = well fitted curve in the direction sought with a large enough effect; inconclusive = small, poorly fitted or top-dose-only effect, or another doubt; inactive = no such curve, though single readings can be large; an effect the other way counts as inactive or inconclusive. Potency is the fitted concentration of half-maximal effect.

SMILES | HT1080NT lethal | ATXN2 expr inh | KB-3-1 cytotox | KB-V1 cytotox | ATXN viability | HT1080 IDH1KD tx
FC(F)(F)c1ccccc1NC(=S)NN=C1CCCCCC1 | 13µM* | -11% | ? | ? | i | 18µM*
CCCCc1ccc(-n2nc3ccc(NC(=O)c4cc5ccccc5o4)cc3n2)cc1 | / | ? | i | i | 22µM* | /
CCOC(=O)c1cc(-c2ccc(F)cc2)n(CCC(=O)Nc2nc3cc(C)c(C)cc3s2)c1C | / | / | i | i | / | /
N#C/C(N=Nc1ccccc1O)=N\Nc1ccccc1O | 21µM* | ? | 16µM* | ? | 16µM* | 9.2µM*
COCCNC(=O)C1(C)Cc2c(-c3cccc(C(N)=O)c3)ccnc2O1 (stereo not given) | 12% | 14% | i | i | i | 2%
Cc1cccc(-c2noc(-c3ccc(NCc4cccnc4)c([N+](=O)[O-])c3)n2)c1 | / | 12% | i | i | i | /
CCOc1cc(/C=C2\COc3ccccc3C2=O)cc(Br)c1OCC(=O)N(C)C | 18µM* | 22µM* | ? | ? | / | 13µM*
O=C(/C=C\Nc1ccc2c(c1)OCO2)c1cccs1 | ? | 13% | ? | i | ? | 6.5µM*
Cc1ccc(/C=N/Nc2ccc3ccccc3n2)o1 | -29% | ? | i | 8.2µM* | / | -23%
COc1ccc(C(CNC(=O)c2ccc(OCc3c(C)noc3C)cc2)N2CCCC2)cc1 (stereo not given) | 2% | -10% | ? | 1.5µM* | i | 2%
CCSc1nnc(NC(=O)[C@@H](NC(=O)c2cccc(C)c2)C(C)C)s1 | -4% | 4% | i | 8.2µM* | i | 8%
O=C1CCc2cc(S(=O)(=O)Nc3cc(F)cc(Cl)c3)c(F)cc2N1 | / | / | i | i | / | /
Cc1ccc(NC(=O)COC(=O)CC2CC3CCC2C3)cc1S(=O)(=O)N1CCOCC1 (stereo not given) | -2% | -6% | i | i | i | 6%
COc1ccccc1C(=O)NC(=S)Nc1ccc(N2CCN(C(=O)c3ccco3)CC2)cc1 | 4% | -37% | i | i | i | 12%
CC1(C)CC(=O)C=C(N2CCNCC2)C1 | -1% | 1% | i | i | i | -8%
COC(=O)C1CCN(Cc2ccc3c(c2)CN(C(=O)C(C)N2CCOCC2)CCO3)CC1 (stereo not given) | / | / | / | / | i | /
O=c1c2ccccc2nc(/C=C/c2ccc([N+](=O)[O-])o2)n1CCCO | 2.9µM* | 4.5µM* | 5.8µM* | ? | / | 2.9µM*
O=C(Nc1ccccc1N1CCOCC1)c1cc(-c2ccncc2)nc2ccccc12 | -26% | -35% | i | 18µM* | ? | -26%
C[C@]12C=CC(=O)C=C1[C@@H](F)C[C@@H]1[C@@H]2[C@@H](O)C[C@@]2(C)[C@H]1CC[C@]2(O)C(=O)CO | / | -2% | / | / | i | /
O=C(COc1cccc2c1CCN(Cc1ccc(Br)cc1)C2=O)NCc1ccco1 | -5% | -12% | ? | 2.6µM* | i | -2%
Cc1cnc2ccccc2c1C | / | / | i | i | / | /
O=C1C=CC(=O)N1c1ccc(OC(F)F)cc1 | ? | ? | ? | ? | / | 16µM*
Cc1ccnc(NC(=S)N2CCN(c3ccc(F)cc3)CC2)c1 | / | / | i | i | / | /
O=C1[C@H](Cc2ccccc2)NCCCC[C@@H](c2ccc(Cl)cc2)N1Cc1ccccc1 | ? | ? | ? | 23µM*! | ? | ?
Cc1cccc2sc(N(CCCN(C)C)C(=O)c3ccc(Cl)s3)nc12 | -18% | 22µM*! | i | i | ? | ?
SMILES | HT1080NT lethal | ATXN2 expr inh | KB-3-1 cytotox | KB-V1 cytotox | ATXN viability | HT1080 IDH1KD tx
CC(C)Sc1nnc2c3ccccc3n(C)c2n1 | 2% | / | / | / | / | 5%
COc1cc2cc(OC(C)=O)c3cc4c(cc3c2c(OC)c1OC)OCO4 | 15% | 9% | i | i | i | 22%
CC1CCCN(CC(O)COc2ccc(-c3ccccc3)cc2)C1 (stereo not given) | 18µM* | ? | ? | i | ? | ?
Cc1ccc(S(=O)(=O)Nc2ccccc2CNc2cccc(C)n2)cc1 | -8% | 5% | i | 5.8µM* | i | 1%
CN1CCCc2ccccc21 | / | / | i | i | / | /
COc1ccc(C(=O)N(Cc2ccco2)Cc2cccs2)c(OC)c1 | / | / | i | i | / | /
O=C(Nc1ccc(Cl)cc1C(=O)NCc1cccnc1)c1ccc(Cl)cc1Cl | ? | -9% | 21µM* | ? | i | ?
COCCNC(=O)c1cnn(-c2ccc(C)cc2C)c1C1CCN(C(=O)OC(C)(C)C)CC1 | / | -6% | i | i | ? | /
CCOC(=O)C1=C(C)NC(=S)N(C(C)=O)C1c1ccc(OC)c(OC)c1 (stereo not given) | ? | -9% | i | i | ? | ?
CCSC1=C(C#N)C(c2ccc(C)s2)CC(=O)N1 (stereo not given) | 4% | 8% | i | i | i | -2%
CC(=O)NC(Cc1ccc([N+](=O)[O-])cc1)C(=O)NCC(N)C(=O)c1ccccc1 (stereo not given) | -2% | / | / | / | / | -3%
COC(=O)c1ccccc1-c1cc(C)cc2c1OC(CNC(=O)C1CCCO1)C2 (stereo not given) | / | / | / | / | i | /
COc1cccc(OCCNc2cc(N3CCOCC3)ccc2[N+](=O)[O-])c1 | -26% | 47% | i | 9.2µM* | i | -25%
Cc1ccccc1Cn1c(=O)n(CCc2ccccc2)c(=O)c2sc3ccccc3c21 | / | 9% | i | i | i | /
Cc1ccc(C(=O)Nc2cccc(C(F)(F)F)c2)cc1Nc1cnccn1 | -1% | 0% | i | i | i | 0%
